Reference: PubChem BioAssay (NCI)
This is part of a sample that, as a whole, favours compounds with a hit. Of some 83,000 tested, about 20% had one in any assay.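 Percent growth is the endpoint: 0 to 100 indicates growth inhibition (40 means 60% inhibition), 0 means no net growth, and negative values indicate cell death.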 Activity calls are given as the source filed them. Rule for the calls: active = growth percent below 10; inactive = the rest.

These molecules were tested on NCI-H226 lung (assay: NCI-60 one-dose screen, 48 h (100 = growth as untreated, 0 = no growth, -100 = all killed)). Details: 10 µM.
In the case of `Cn1cnc([N+](=O)[O-])c1/C=C1\Oc2ccc(Cl)cc2C1=O`, the growth was 94.8% (inactive). For `CCOC(=S)Sc1ccc([N+](=O)[O-])cc1[N+](=O)[O-]`, the growth was 88.8% (inactive). For `NC(N)=NS(=O)(=O)c1ccc(Nc2ccc3nnc(-c4ccncc4)n3n2)cc1`, the growth was 96.5% (inactive). In the case of `N#C/C(=C\N1C(=O)/C(=C/c2cccc([N+](=O)[O-])c2)SC1=S)c1nc2ccccc2s1`, the growth was 77.2% (inactive). `CC(=O)Nc1ccc(Sc2ccc(NC(C)=O)cc2)cc1` was tested, and the growth was 101% (inactive). With `O=C(CCl)N1c2ccccc2Sc2ccc3ccccc3c21` the growth was 34.4% (inactive). With `Cc1ccc(Cl)cc1Nc1nc(C(F)(F)F)ccc1C(=O)N/N=C/c1c(Cl)cccc1Cl` the growth was -40.5% (active). With `COc1ccc(C2C=C(c3ccc(Cl)c(Cl)c3)N=C3SC(C)=CN32)cc1OC` (configuration not stated) the growth was 79.7% (inactive). `CCn1nc(-c2ccccn2)c2cccnc2c1=S` was tested, and the growth was 93.8% (inactive). With `C=C[C@]1(C)C=C2C(=O)[C@@]3(O)OC(=O)[C@@]4(CCCC(C)(C)[C@H]34)[C@@]2(O)CC1` the growth was -55.8% (active). With `CCN(CC)CCCOC(=O)Nc1ccccc1Cl` the growth was 108% (inactive). For `O=S(=O)(NC1c2ccccc2Oc2ccccc21)c1cc(Cl)ccc1Cl`, the growth was 83.4% (inactive). With `N#Cc1ccc(-n2cnc(NC(=O)[C@H]3CCN(C#N)C3)c2)cc1` the growth was 26.4% (inactive). For `CC(=O)n1nc(C(=O)OC(C)(C)C)c2cc(F)c(F)cc21`, the growth was 105% (inactive). In the case of `O=C1CC[C@@H](C(=O)N[C@H]2CSSC[C@@H](C(=O)NCCc3ccccc3)NC(=O)[C@H](Cc3ccccc3)NC(=O)[C@@H]3CCCN3C(=O)[C@@H]3CCCN3C2=O)N1`, the growth was 87.5% (inactive). `CCc1c(C(=O)NCc2c(O)ccc3cccc(O)c23)[nH]c(C)c1C(C)=O` was tested, and the growth was 52.7% (inactive). `CS(=O)(=O)Nc1ccc(OCc2nnc(-c3ccc(Cl)cc3)o2)c(F)c1` was tested, and the growth was 86.2% (inactive). With `COc1ccc(-c2nc(-c3nc4ccc(OC)cc4[nH]3)c3ccccn23)cc1` the growth was 75.1% (inactive). `CC(C)c1ncc(CO)n1Cc1c(Cl)cccc1Cl` was tested, and the growth was 94.3% (inactive). For `NC1CCC(Nc2nc(NCc3ccc(-c4ccco4)nc3)c3ncn(C4CCCC4)c3n2)CC1` (configuration not stated), the growth was -18.6% (active). `c1ccc(C2CCCCC2)c(OCCCCCN2CCNCC2)c1` was tested, and the growth was 84.7% (inactive). For `N#Cc1c(-c2ccccc2)nc(SCC(=O)N2CCOCC2)[nH]c1=O`, the growth was 98% (inactive). `Cc1cn(C(=O)/C(Cl)=C(/Cl)C(=O)O)c2ccccc12` was tested, and the growth was 97.6% (inactive). For `C=CCNCCCN1C(=O)c2ccc3c4c(ccc(c24)C1=O)C(=O)N(CCCNCC=C)C3=O`, the growth was -30.8% (active).

The molecules below were run on NCI-H322M lung in the same assay as above. Details: 10 µM.
With `O=[N+]([O-])C1CC2C=CC1C2` (configuration not stated) the growth was 91.1% (inactive). `COc1ccc(C2CC(c3ccc(-c4ccccc4)cc3)=NN2c2ccc(S(N)(=O)=O)cc2)cc1` (configuration not stated) was tested, and the growth was 68.5% (inactive). `O=C(Nc1cccc(F)c1)Nc1cccc(Cl)c1` was tested, and the growth was 94.8% (inactive). In the case of `COc1cc(/C=C2\C(=O)Nc3cc(C)c(O)cc32)cc(OC)c1OC`, the growth was 80% (inactive). In the case of `COC(=O)c1ccc(Cn2ccc(=O)[nH]c2=O)cc1`, the growth was 116% (inactive). With `Nc1nc2c(ncn2C2OC3COP(=O)(O)OC4C(COP(=O)(O)OC2C3O)OC(n2cnc3c(N)ncnc32)C4O)c(=O)[nH]1` (configuration not stated) the growth was 105% (inactive). With `COc1cccc(C(=O)NNc2nc(N3CCN(C4CCCCC4)CC3)nc(N3CCN(C(c4ccccc4)c4ccccc4)CC3)n2)c1` the growth was 74.5% (inactive). With `O=C(CCCC(=O)N/N=C/c1cc(Cl)ccc1O)N/N=C\c1cc(Cl)ccc1O` the growth was 23.7% (inactive). For `COc1ccc2nc(/C=C/c3ccc(N(C)C)cc3)sc2c1`, the growth was 99.6% (inactive). For `O=c1cc(CSc2nnc(-c3ccccc3)n2-c2ccc(F)cc2)c2ccc3ccccc3c2o1`, the growth was 91.8% (inactive). With `O=C(O)CCCCSCCCCC(=O)O` the growth was 109% (inactive). For `C#C[C@]1(O)CC[C@H]2[C@@H]3CC[C@H]4CC(F)(F)CC[C@]4(C)[C@H]3CC[C@@]21C`, the growth was 89% (inactive). In the case of `O=C(OCC1OC(n2cc(C(F)(F)F)c(=O)[nH]c2=O)CC1OC(=O)c1ccc([N+](=O)[O-])cc1)c1ccc([N+](=O)[O-])cc1` (configuration not stated), the growth was 91.2% (inactive). With `COC(=O)c1cnc2c(c1)Oc1ccc(Cl)cc1-c1cc(C)nn1-2` the growth was 66.9% (inactive). `Cn1cnc([N+](=O)[O-])c1/C=C1\Oc2ccc(Cl)cc2C1=O` was tested, and the growth was 91% (inactive). With `CCOC(=S)Sc1ccc([N+](=O)[O-])cc1[N+](=O)[O-]` the growth was 93.3% (inactive). `NC(N)=NS(=O)(=O)c1ccc(Nc2ccc3nnc(-c4ccncc4)n3n2)cc1` was tested, and the growth was 103% (inactive). In the case of `N#C/C(=C\N1C(=O)/C(=C/c2cccc([N+](=O)[O-])c2)SC1=S)c1nc2ccccc2s1`, the growth was 92.9% (inactive). In the case of `CC(=O)Nc1ccc(Sc2ccc(NC(C)=O)cc2)cc1`, the growth was 110% (inactive). In the case of `O=C(CCl)N1c2ccccc2Sc2ccc3ccccc3c21`, the growth was 65.9% (inactive). `Cc1ccc(Cl)cc1Nc1nc(C(F)(F)F)ccc1C(=O)N/N=C/c1c(Cl)cccc1Cl` was tested, and the growth was 17.8% (inactive). For `COc1ccc(C2C=C(c3ccc(Cl)c(Cl)c3)N=C3SC(C)=CN32)cc1OC` (configuration not stated), the growth was 71.7% (inactive). `CCn1nc(-c2ccccn2)c2cccnc2c1=S` was tested, and the growth was 87.3% (inactive). For `C=C[C@]1(C)C=C2C(=O)[C@@]3(O)OC(=O)[C@@]4(CCCC(C)(C)[C@H]34)[C@@]2(O)CC1`, the growth was -27.4% (active). With `CCN(CC)CCCOC(=O)Nc1ccccc1Cl` the growth was 129% (inactive). For `O=S(=O)(NC1c2ccccc2Oc2ccccc21)c1cc(Cl)ccc1Cl`, the growth was 90% (inactive). With `N#Cc1ccc(-n2cnc(NC(=O)[C@H]3CCN(C#N)C3)c2)cc1` the growth was 43.5% (inactive). In the case of `CC(=O)n1nc(C(=O)OC(C)(C)C)c2cc(F)c(F)cc21`, the growth was 102% (inactive). For `O=C1CC[C@@H](C(=O)N[C@H]2CSSC[C@@H](C(=O)NCCc3ccccc3)NC(=O)[C@H](Cc3ccccc3)NC(=O)[C@@H]3CCCN3C(=O)[C@@H]3CCCN3C2=O)N1`, the growth was 115% (inactive). For `CCc1c(C(=O)NCc2c(O)ccc3cccc(O)c23)[nH]c(C)c1C(C)=O`, the growth was 69.5% (inactive). `CS(=O)(=O)Nc1ccc(OCc2nnc(-c3ccc(Cl)cc3)o2)c(F)c1` was tested, and the growth was 109% (inactive). With `COc1ccc(-c2nc(-c3nc4ccc(OC)cc4[nH]3)c3ccccn23)cc1` the growth was 65% (inactive). For `CC(C)c1ncc(CO)n1Cc1c(Cl)cccc1Cl`, the growth was 99.7% (inactive). In the case of `NC1CCC(Nc2nc(NCc3ccc(-c4ccco4)nc3)c3ncn(C4CCCC4)c3n2)CC1` (configuration not stated), the growth was 21.4% (inactive). `c1ccc(C2CCCCC2)c(OCCCCCN2CCNCC2)c1` was tested, and the growth was 72.6% (inactive). For `N#Cc1c(-c2ccccc2)nc(SCC(=O)N2CCOCC2)[nH]c1=O`, the growth was 98.1% (inactive). `Cc1cn(C(=O)/C(Cl)=C(/Cl)C(=O)O)c2ccccc12` was tested, and the growth was 128% (inactive). For `C=CCNCCCN1C(=O)c2ccc3c4c(ccc(c24)C1=O)C(=O)N(CCCNCC=C)C3=O`, the growth was -48.3% (active).
